# Results: the supplement of paper PMC10849652
# Targets with a hit are over-represented here; the source holds about 7,900 in all. About 0.6% of all pairs of compound and target were hits. A number with no mark means an inactive call.
# Assays:
# Assay in all cases: log2 fold change, soluble protein after heating vs DMSO (PISA); higher = thermal stabilisation; K562 cells, 10 uM, 30 min; active = over 0.2 and 3.5 SD of the protein, either way, in both replicates (recomputed)
# [1] = compound: CS(=O)(=O)c1ccc(-c2cnc(N)c(C(=O)Nc3ccccc3)n2)cc1
# How it was run: (§1)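 For each measurement, 10 μM compound was applied for 30 min to K562 cells at 2×10^6 cells/mL. Aliquots were heated for 3 min across 48°C-58°C, pooled, and extracted in PBS with 0.5% NP-40 at 4°C; the supernatant after 21,000xg for 90 min was soluble protein. This was quantified by TMTpro 16plex LC-MS/MS with channel sums equalised, and thermal stability was reported relative to control samples from duplicates, on a log2 fold-change scale.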
# crizotinib = compound: C[C@@H](Oc1cc(-c2cnn(C3CCNCC3)c2)cnc1N)c1c(Cl)ccc(F)c1Cl [crizotinib]
# How it was run: as §1
# [2] = compound: C[C@@H]1COCCN1C2=NC(=NC(=C2)C3(CC3)S(=O)(=O)C)C4=C5C=CNC5=CC=C4
# How it was run: as §1
# [3] = compound: C[C@H](C1=CC=C(C=C1)C(=O)NC2=C3C=CNC3=NC=C2)N
# How it was run: as §1
# duvelisib = compound: C[C@H](Nc1ncnc2nc[nH]c12)c1cc2cccc(Cl)c2c(=O)n1-c1ccccc1 [duvelisib]
# How it was run: as §1
# gandotinib = compound: Cc1cc(Nc2cc(CN3CCOCC3)c3nc(C)c(Cc4ccc(Cl)cc4F)n3n2)n[nH]1 [gandotinib]
# How it was run: as §1
# tozasertib = compound: Cc1cc(Nc2cc(N3CCN(C)CC3)nc(Sc3ccc(NC(=O)C4CC4)cc3)n2)n[nH]1 [tozasertib]
# How it was run: as §1
# [4] = compound: Cc1cc(SCc2sc(-c3ccc(C(F)(F)F)cc3)nc2C)ccc1OCC(=O)O
# How it was run: as §1
# doramapimod = compound: Cc1ccc(-n2nc(C(C)(C)C)cc2NC(=O)Nc2ccc(OCCN3CCOCC3)c3ccccc23)cc1 [doramapimod]
# How it was run: as §1
# bafetinib = compound: Cc1ccc(NC(=O)c2ccc(CN3CC[C@H](N(C)C)C3)c(C(F)(F)F)c2)cc1Nc1nccc(-c2cncnc2)n1 [bafetinib]
# How it was run: as §1
# [5] = compound: Cc1cccc(CC(=O)N2CCc3c2ccc(-c2cn(C)c4ncnc(N)c24)c3F)n1
# How it was run: as §1
# nilotinib = compound: Cc1cn(-c2cc(NC(=O)c3ccc(C)c(Nc4nccc(-c5cccnc5)n4)c3)cc(C(F)(F)F)c2)cn1 [nilotinib]
# How it was run: as §1
# [6] = compound: Cc1nc(Nc2n[nH]c3c2CN(C(=O)N[C@H](CN(C)C)c2ccccc2)C3(C)C)c2sccc2n1
# How it was run: as §1
# dasatinib = compound: Cc1nc(Nc2ncc(C(=O)Nc3c(C)cccc3Cl)s2)cc(N2CCN(CCO)CC2)n1 [dasatinib]
# How it was run: as §1
# [7] = compound: Cc1ncc(-c2ccnc(Nc3ccc(S(C)(=O)=O)cc3)n2)n1C(C)C
# How it was run: as §1
# [8] = compound: Cn1cc(-c2ccc3c(c2)CCN3C(=O)Cc2cccc(C(F)(F)F)c2)c2c(N)ncnc21
# How it was run: as §1
# tipifarnib = compound: Cn1cncc1[C@@](N)(c1ccc(Cl)cc1)c1ccc2c(c1)c(-c1cccc(Cl)c1)cc(=O)n2C [tipifarnib]
# How it was run: as §1
# mubritinib = compound: FC(F)(F)c1ccc(/C=C/c2nc(COc3ccc(CCCCn4ccnn4)cc3)co2)cc1 [mubritinib]
# How it was run: as §1
# ispinesib = compound: Cc1ccc(C(=O)N(CCCN)[C@@H](c2nc3cc(Cl)ccc3c(=O)n2Cc2ccccc2)C(C)C)cc1 [ispinesib]
# How it was run: as §1
# [9] = compound: Cn1cc(-c2ccc3nnc(C(F)(F)c4ccc5ncccc5c4)n3n2)cn1
# How it was run: as §1
# Sequence of UniProt Q86TN4 (Q86TN4 whole entry, looked up): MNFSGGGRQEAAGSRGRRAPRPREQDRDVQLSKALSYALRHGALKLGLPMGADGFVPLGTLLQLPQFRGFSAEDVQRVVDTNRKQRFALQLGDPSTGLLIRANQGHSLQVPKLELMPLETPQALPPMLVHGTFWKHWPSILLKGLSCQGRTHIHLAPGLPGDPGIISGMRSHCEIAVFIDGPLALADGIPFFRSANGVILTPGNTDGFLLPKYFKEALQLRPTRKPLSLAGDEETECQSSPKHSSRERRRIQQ
# Sequence of UniProt Q7Z7N9 (Q7Z7N9 whole entry, looked up): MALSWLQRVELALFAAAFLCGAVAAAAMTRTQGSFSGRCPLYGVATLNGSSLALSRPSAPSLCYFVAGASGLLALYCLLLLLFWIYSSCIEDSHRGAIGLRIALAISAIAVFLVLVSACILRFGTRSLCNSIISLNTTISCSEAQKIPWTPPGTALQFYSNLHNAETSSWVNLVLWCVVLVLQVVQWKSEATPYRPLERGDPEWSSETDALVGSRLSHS
# Sequence of UniProt Q9Y2L5 (Q9Y2L5 whole entry, looked up): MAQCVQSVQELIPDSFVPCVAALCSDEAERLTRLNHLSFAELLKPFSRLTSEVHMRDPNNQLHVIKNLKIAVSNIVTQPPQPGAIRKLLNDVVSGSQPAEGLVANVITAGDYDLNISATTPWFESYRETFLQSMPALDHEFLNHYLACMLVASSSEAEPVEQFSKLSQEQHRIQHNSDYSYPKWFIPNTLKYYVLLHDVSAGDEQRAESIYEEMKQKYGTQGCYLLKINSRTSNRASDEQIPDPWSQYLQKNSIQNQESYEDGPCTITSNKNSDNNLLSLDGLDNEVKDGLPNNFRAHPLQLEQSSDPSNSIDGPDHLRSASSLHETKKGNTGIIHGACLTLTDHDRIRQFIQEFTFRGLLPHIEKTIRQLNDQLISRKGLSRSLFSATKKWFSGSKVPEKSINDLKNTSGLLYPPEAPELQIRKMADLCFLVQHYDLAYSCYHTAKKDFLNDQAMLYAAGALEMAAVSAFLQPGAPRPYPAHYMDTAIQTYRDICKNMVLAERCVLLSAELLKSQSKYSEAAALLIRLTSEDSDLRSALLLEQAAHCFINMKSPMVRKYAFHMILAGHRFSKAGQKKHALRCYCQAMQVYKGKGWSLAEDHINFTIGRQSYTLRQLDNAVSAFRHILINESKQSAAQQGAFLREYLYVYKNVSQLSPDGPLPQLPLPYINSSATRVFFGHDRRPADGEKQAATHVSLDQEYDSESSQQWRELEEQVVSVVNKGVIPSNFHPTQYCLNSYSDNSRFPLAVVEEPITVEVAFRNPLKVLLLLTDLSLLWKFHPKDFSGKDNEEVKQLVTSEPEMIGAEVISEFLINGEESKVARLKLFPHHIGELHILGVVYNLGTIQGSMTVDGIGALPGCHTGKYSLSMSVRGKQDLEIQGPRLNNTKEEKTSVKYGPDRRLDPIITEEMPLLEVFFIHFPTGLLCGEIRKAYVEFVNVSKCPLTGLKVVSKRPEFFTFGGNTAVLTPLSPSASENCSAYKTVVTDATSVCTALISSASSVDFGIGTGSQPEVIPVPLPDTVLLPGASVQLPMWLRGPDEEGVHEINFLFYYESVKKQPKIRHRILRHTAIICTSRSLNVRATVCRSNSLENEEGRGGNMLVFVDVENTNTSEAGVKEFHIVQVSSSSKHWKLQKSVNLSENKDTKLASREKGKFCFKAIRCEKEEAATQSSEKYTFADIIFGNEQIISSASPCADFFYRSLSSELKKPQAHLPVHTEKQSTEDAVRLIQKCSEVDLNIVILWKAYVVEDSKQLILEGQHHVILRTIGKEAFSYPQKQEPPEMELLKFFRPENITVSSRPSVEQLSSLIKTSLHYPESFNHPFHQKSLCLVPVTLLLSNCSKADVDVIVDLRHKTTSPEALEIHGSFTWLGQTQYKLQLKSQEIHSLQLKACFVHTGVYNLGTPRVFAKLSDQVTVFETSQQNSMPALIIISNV
# Sequence of UniProt Q9Y5Z9 (Q9Y5Z9 whole entry, looked up): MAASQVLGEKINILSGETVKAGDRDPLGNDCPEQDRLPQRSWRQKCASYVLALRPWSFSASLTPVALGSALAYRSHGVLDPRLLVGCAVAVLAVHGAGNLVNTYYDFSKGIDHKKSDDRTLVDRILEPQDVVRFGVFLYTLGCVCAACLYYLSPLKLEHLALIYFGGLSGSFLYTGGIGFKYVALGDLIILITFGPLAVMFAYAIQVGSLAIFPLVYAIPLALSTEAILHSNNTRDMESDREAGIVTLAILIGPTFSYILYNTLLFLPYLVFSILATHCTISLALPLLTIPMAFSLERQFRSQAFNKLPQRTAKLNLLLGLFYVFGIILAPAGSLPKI
# Sequence of UniProt P36406 (P36406 whole entry, looked up): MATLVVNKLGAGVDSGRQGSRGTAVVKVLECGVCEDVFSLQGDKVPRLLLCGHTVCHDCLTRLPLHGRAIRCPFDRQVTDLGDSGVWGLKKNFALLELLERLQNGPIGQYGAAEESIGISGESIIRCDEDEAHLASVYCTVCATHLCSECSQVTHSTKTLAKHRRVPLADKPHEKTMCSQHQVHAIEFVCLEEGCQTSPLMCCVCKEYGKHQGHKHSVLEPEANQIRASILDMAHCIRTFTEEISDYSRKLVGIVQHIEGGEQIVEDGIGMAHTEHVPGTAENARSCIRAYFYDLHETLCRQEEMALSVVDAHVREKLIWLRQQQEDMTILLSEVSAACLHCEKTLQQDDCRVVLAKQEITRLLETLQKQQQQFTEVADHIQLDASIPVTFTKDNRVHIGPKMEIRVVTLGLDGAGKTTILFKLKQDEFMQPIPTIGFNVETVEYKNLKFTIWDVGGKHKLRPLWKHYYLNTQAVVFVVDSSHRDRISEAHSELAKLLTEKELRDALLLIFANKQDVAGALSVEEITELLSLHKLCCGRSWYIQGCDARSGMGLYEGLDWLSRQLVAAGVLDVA
# Sequence of UniProt Q9NUM4 (Q9NUM4 whole entry, looked up): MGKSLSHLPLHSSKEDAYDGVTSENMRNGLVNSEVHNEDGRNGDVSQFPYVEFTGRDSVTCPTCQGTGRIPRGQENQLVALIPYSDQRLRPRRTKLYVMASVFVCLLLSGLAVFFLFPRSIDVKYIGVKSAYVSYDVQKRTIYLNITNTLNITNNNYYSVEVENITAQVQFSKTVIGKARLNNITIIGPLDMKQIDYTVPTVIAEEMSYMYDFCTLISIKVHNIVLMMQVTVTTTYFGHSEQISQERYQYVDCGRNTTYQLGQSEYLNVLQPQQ
# Sequence of UniProt Q9UDW1 (Q9UDW1 whole entry, looked up): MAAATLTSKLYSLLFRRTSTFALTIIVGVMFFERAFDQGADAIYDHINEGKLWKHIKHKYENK
# Sequence of UniProt Q8NE00 (Q8NE00 whole entry, looked up): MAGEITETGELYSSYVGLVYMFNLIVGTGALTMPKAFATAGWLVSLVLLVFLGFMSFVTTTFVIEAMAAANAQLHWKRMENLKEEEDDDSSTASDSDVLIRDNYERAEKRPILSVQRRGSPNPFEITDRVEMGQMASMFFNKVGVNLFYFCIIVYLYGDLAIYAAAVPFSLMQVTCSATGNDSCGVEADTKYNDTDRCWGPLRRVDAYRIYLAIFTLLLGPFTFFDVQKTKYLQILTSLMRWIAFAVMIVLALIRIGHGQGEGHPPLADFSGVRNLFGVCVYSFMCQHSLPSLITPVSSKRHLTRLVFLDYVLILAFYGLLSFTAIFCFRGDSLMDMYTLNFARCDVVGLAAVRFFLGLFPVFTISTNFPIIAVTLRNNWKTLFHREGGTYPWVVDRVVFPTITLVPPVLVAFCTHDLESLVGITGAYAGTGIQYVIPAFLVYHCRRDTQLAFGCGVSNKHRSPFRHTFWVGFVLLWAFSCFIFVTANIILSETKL
# Sequence of UniProt Q9HCN3 (Q9HCN3 whole entry, looked up): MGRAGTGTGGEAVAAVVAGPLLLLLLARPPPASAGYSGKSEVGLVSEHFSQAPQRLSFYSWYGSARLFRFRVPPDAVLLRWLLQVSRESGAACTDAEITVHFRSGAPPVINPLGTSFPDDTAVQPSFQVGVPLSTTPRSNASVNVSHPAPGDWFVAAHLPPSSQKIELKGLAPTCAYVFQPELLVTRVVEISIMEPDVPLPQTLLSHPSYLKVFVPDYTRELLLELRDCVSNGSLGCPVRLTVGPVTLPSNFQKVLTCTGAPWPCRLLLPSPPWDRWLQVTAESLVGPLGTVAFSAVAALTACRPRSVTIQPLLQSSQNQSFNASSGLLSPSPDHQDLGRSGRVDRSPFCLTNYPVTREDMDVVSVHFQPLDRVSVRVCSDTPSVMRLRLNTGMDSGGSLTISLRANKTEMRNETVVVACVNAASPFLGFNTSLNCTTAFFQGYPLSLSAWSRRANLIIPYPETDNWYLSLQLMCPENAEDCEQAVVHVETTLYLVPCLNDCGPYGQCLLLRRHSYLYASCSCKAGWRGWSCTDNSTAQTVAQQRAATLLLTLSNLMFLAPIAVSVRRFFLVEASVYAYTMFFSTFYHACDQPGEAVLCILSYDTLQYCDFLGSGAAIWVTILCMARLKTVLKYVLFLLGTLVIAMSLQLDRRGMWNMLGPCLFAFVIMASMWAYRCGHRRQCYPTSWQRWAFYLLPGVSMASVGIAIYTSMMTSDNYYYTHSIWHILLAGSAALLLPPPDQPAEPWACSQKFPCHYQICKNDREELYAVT
# Sequence of UniProt Q9NQ34 (Q9NQ34 whole entry, looked up): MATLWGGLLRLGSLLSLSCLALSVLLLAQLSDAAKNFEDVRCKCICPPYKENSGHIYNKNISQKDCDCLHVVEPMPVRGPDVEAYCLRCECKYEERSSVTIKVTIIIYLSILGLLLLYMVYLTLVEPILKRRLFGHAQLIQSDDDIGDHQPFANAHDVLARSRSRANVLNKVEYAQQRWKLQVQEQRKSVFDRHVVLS
# Sequence of UniProt P51809 (P51809 whole entry, looked up): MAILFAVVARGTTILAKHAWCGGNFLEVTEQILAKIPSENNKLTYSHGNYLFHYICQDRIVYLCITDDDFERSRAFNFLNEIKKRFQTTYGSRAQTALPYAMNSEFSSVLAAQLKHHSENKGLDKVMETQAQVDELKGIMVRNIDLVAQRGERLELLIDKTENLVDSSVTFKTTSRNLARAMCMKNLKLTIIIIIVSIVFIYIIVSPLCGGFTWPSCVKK
# Sequence of UniProt P61960 (P61960 whole entry, looked up): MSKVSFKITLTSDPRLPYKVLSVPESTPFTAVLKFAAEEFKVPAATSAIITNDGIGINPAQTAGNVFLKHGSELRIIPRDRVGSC
Target,log2 fold change [1],log2 fold change (crizotinib),log2 fold change [2],log2 fold change [3],log2 fold change (duvelisib),log2 fold change (gandotinib),log2 fold change (tozasertib),log2 fold change [4],log2 fold change (doramapimod),log2 fold change (bafetinib),log2 fold change [5],log2 fold change (nilotinib),log2 fold change [6],log2 fold change (dasatinib),log2 fold change [7],log2 fold change [8],log2 fold change (tipifarnib),log2 fold change (mubritinib),log2 fold change (ispinesib),log2 fold change [9]
TMEM106B (UniProt Q9NUM4),-0.024,-0.382 (active),0.389,-0.054,0.03,-0.021,-0.073,0,0.014,-0.094,0.035,-0.015,0.02,0.098,-0.007,0.083,0.029,0.023,–,–
UQCR10 (UniProt Q9UDW1),-0.036,0.079,0.071,-0.043,0.089,-0.403 (active),0.013,0.013,-0.025,-0.047,-0.011,-0.003,0.02,-0.009,-0.059,0.072,0.007,-0.024,0.095,0.084
TSG101 (UniProt Q99816),0.035,-0.094,0.082,-0.054,0.019,-0.024,0.032,0.018,0.009,-0.096,-0.034,-0.014,-0.081,-0.092,-0.007,0.033,-0.033,0.052,-0.037,-0.024
USP15 (UniProt Q9Y4E8),0.04,-0.041,0.05,-0.009,0.01,-0.043,0.056,0.063,-0.045,-0.01,0.047,-0.064,-0.082,-0.099,0.005,0.021,-0.081,0.023,-0.036,0.044
TRAPPC8 (UniProt Q9Y2L5),0.036,-0.033,-0.008,0.032,0.002,-0.056,0.015,0.117,-0.012,-0.037,0.044,-0.055,-0.04,-0.133,0.059,0,-0.013,0.045,-0.138,0.004
TMEM179B (UniProt Q7Z7N9),-0.005,-0.167,0.101,-0.165,–,-0.138,0.032,–,0.071,-0.074,-0.065,0.046,-0.018,–,-0.013,0.154,0.167,-0.025,-0.099,0.019
VAMP7 (UniProt P51809),0.021,-0.299 (active),0.005,-0.046,-0.005,-0.026,0.005,-0.011,-0.007,-0.066,0.025,-0.034,-0.04,0.002,0.023,0.017,-0.04,0.003,-0.275 (active),0.086
TMEM9B (UniProt Q9NQ34),-0.035,-0.011,0.105,0.061,–,-0.116,-0.03,–,0.023,-0.039,0.036,0.005,0.009,–,-0.015,0.051,-0.108,0.009,-0.211,0.164
VPS72 isoform 2 (UniProt Q15906),-0.041,–,0.093,0.196,-0.021,–,0.007,-0.021,–,-0.064,–,0.086,0.02,0.044,-0.024,-0.052,0.074,0.009,0.218,0.08
UBAP2L (UniProt F8W726),–,–,–,–,–,-0.072,-0.003,–,–,0.02,-0.049,0.151,0.063,–,-0.109,–,0.245,-0.032,–,–
TRPT1 isoform 4 (UniProt Q86TN4),-0.176,-0.011,–,–,–,–,–,–,0.013,–,–,–,–,–,–,–,–,0.041,-0.105,-0.011
UBIAD1 (UniProt Q9Y5Z9),0.107,0.024,–,0.001,0.021,0.069,-0.019,0.004,-0.1,-0.004,-0.022,0.074,0.004,0.176,-0.004,0.052,0.003,-0.144,-0.117,0.006
TSPAN13 (UniProt O95857),-0.055,–,0.4,-0.17,0.045,-0.05,-0.06,-0.124,–,-0.101,0.014,0.056,-0.035,-0.163,-0.095,-0.038,-0.008,0.226,-0.03,0.095
UFM1 isoform 2 (UniProt P61960),-0.009,–,-0.065,-0.157,-0.004,-0.066,-0.042,0.063,–,-0.061,0.089,-0.009,0.023,0.116,0.002,0.045,-0.016,-0.015,–,–
TMEM8A (UniProt Q9HCN3),0.425,–,–,0.049,0.394,0.014,-0.026,-0.095,–,-0.054,0.096,-0.033,0.071,-0.409,0.019,-0.046,0.047,-0.001,-0.065,0
TMEM268 isoform 3 (UniProt Q5VZI3),-0.146,–,-0.308,-0.078,0.371,0.124,-0.073,-0.063,–,0.318,-0.096,0.008,-0.005,-0.194,0.165,0.112,0.003,0.109,-0.227,0.014
TRIM5 (UniProt Q9C035),-0.032,–,0.037,0.148,-0.109,–,-0.096,-0.127,–,–,–,–,–,-0.088,–,0.013,–,–,-0.821 (active),0.133
TRIM23 (UniProt P36406),0.143,0.152,–,-0.122,0.008,0.128,-0.135,0.001,-0.043,-0.006,-0.121,-0.091,0.001,-0.004,0.088,0.126,–,0.028,0.115,0.002
TMEM104 (UniProt Q8NE00),–,-0.145,0.012,0.009,0.129,-0.087,–,-0.049,0.112,–,0.172,0.019,-0.003,0.009,-0.013,0.066,0.035,-0.089,-0.34,0.095
